# Assay outcomes (PubChem BioAssay)
# Shown are actives, neighbours in structure and some others; about 7.8% of the full set was active somewhere.
# LASV entry inh: qHTS for Inhibitors of binding or entry into cells for Lassa Virus; actives 1.2% (n = 300,000); Lassa virus pseudotype entry inhibition, cell reporter; Potency, µM (highest dose often 37.9 µM), hits mostly inhibitors; calls by dose curve; tested in HEK293 cells; also: nearly all actives have a fitted effect of over 50% in size
# HCMV antiviral: qHTS Assay for inhibitors of the human cytomegalovirus (HCMV); AID 1259415, 2018; activity change, negative = inhibition, % at 57.5 µM; HFF cells, HCMV-luciferase reporter, 72 h; hits give low values; actives 4.5% (n = 410,000); in the data active = activity change below about -60%; inconclusive = no clear call, values can overlap the other calls; inactive = above about -39%
#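 Cell-based, HFFs, 1000 cells/well, 16 h 37C; cpds in DMSO + HCMV-luc, MOI 1 PFU/cell; 72 h 37C; OneGlo luminescence after 5 min RT; norm. to buffer vs Salinomycin 10uM.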
# MARV entry inh: qHTS for inhibitors of binding or entry into cells for Marburg Virus; Marburg virus pseudotyped entry inhibition, cell reporter; Potency, µM (series often up to 37.8 µM), usual class: inhibitors; actives 1.8% (n = 300,000); AID 540276, 2011; calls by dose curve; tested in HEK293 cells
# Vaccinia mCherry: qHTS for Stage-Specific Inhibitors of Vaccinia Orthopoxvirus: mCherry Reporter Primary qHTS; Vaccinia virus mCherry reporter infection, fluorescence; Potency, µM (titrated, usually from 36.5 µM), most hits filed as inhibitors; actives 0.63% (n = 310,000); calls by dose curve; tested in A549 cells; also: nearly all actives have a fitted effect of over 35% in size
# Vaccinia Venus: qHTS for Stage-Specific Inhibitors of Vaccinia Orthopoxvirus: Venus Reporter Primary qHTS; Vaccinia virus Venus reporter expression, fluorescence; Potency, µM (highest dose often 36.5 µM), actives largely listed as inhibitors; actives 0.46% (n = 330,000); AID 720580, 2013; calls by dose curve; tested in A549 cells; also: nearly all actives have a fitted effect of over 30% in size
# HCV inhibitor: qHTS Assay for Inhibitors of Hepatitis C Virus (HCV); Potency, µM (series often up to 41.8 µM), actives largely listed as inhibitors; actives 3.4% (n = 340,000); Huh7.5.1 HCVcc-Cre infection, luciferase reporter, 44 h; active = well fitted inhibition curve with a large enough effect; inconclusive = small, poorly fitted or top-dose-only effect, or another doubt; inactive = no such curve, though single readings can be large or run the other way
#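 HCVcc-Cre virus at an moi near 0.5 was added right after compound to cells cultured 4 h from seeding (1,000 cells/well). Luciferase activity was determined 44 h later, 15 min after substrate addition at RT.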
# A number is an active result; - = inactive; ? = inconclusive; . = no result given; + = active, no number; [ ] = dose if it differs, or a comment.
SMILES,LASV entry inh,HCMV antiviral,MARV entry inh,Vaccinia mCherry,Vaccinia Venus,HCV inhibitor
COC(=O)c1c(SC)nc2ccccc2c1OCc1ccc(C)cc1C,-,-,.,-,-,.
CCOc1ccc2nc(N[C@@](NC(=O)CC)(C(=O)OC)C(F)(F)F)sc2c1,.,.,-,.,.,.
COc1ccc(NC(=O)c2ccc3c(=O)n4nc(Nc5cc(C)ccc5C)sc4nc3c2)cc1,-,?,.,-[7.34 µM],-[7.34 µM],.
CCc1ccccc1Nc1sc(C(=O)c2ccccc2)c(N)c1S(=O)(=O)c1ccccc1,?,-,?,-,-,.
O=C(CSc1ncnc2c1cnn2-c1ccccc1)NC1CCCC1,-,-,-,-,-,10µM
CCCCC(O)(CCCC)C(=O)N/N=C(\C)c1ccc(Cl)cc1,-,-,11µM,?,-,-
CCOc1ccccc1N(CC(=O)Nc1ccccc1F)S(=O)(=O)c1ccccc1,.,-104.4,.,.,.,?
CCOC(=O)[C@]12Cc3cc(OC)ccc3[C@H]1N(C)C(=O)c1ccccc12,.,-,.,-,-,.
CCN1C(=NCCCCO)NC(c2cccc(C(F)(F)F)c2)C(C(=O)OC)=C1C (stereo not given),.,.,-,.,.,.
CC(=O)Oc1ccc(-c2csc(Nc3ccc(S(N)(=O)=O)cc3)n2)cc1,?,-,-,-,-,?
OC1CC2CCC(C1)N2CCCN1c2ccccc2Sc2ccc(Cl)cc21 (stereo not given),-,-65,?,?,11µM,?
CCCC(=O)NC(=S)Nc1cccc2c(O)cccc12,-,-99.3,-,-,-,-
CN(C)c1ccc(C(=O)OCC(=O)N2CCCC2)cc1,-,-,?,-,-,-
CCN1/C(=C\C=C2\C(=O)N(c3ccccc3)C(=S)N2C)Sc2ccccc21,?,-63.6,-,-,-,-
Nc1cc(-c2ccc(Br)cc2)nn1S(=O)(=O)c1ccccc1,-,?,-,-,-,-
O=C(N/N=C/c1cccc(NC(=O)c2ccc(Cl)cc2)c1)c1cccc(O)c1,?,-,?,-,-,?
Cc1cc(N2CCCC2=O)cc(C)c1S(=O)(=O)NCCOc1ccccc1,-,-77.3,-,-,-,?
COc1ccc(/C=C/c2ccnc3ccccc23)c(OC)c1,.,.,.,-,-,.
COc1ccc(CCn2c(=N)c(C(=O)NCc3ccco3)cc3c(=O)n4ccccc4nc32)cc1,-,?,21µM,?,?,.
CN(CC(=O)NC1CCCCCCC1)S(=O)(=O)c1cccc2cccnc12,.,-62,.,-,-,-
Cc1c(/C=N/NC(=O)COc2ccccc2[N+](=O)[O-])c2ccccc2n1C,-,-,-,.,.,?
Cc1nnc(N/N=C/c2ccc(-c3ccccc3F)o2)n1N,?,-,?,?,28µM,-
CN1CCN(CCOc2ccc(-c3ccccc3)cc2)CC1,.,-,.,.,.,?
CO/N=C1\CCCc2c(C(=O)NN)sc(SC)c21,?,-66.1,?,-[7.34 µM],-[7.34 µM],-
CN1CCN(c2ccc(C(F)(F)F)cc2NC(=O)c2ccco2)CC1,-,-,10µM,-,-,-
SMILES,LASV entry inh,HCMV antiviral,MARV entry inh,Vaccinia mCherry,Vaccinia Venus,HCV inhibitor
C=CCNc1nc2c(c(=O)n(C)c(=O)n2C)n1CC,.,-,.,-,-,-
CN(C)CC(C)(O)c1ccc2c(c1)CN(C(=O)c1ccc(-n3cccn3)cc1)CCO2 (stereo not given),.,.,.,-,-,.
CCc1noc(C)c1C(=O)N1CCOc2ccc(CN3CCCC(C(=O)c4cccnc4)C3)cc2C1 (stereo not given),.,.,.,-,-,.
Cc1ccc2nc(-c3ccncc3)c(NC3CCCC3)n2c1,.,-65,.,.,.,?
COc1ccc(-c2ccc3c(c2)N(C(C)C)C(=O)COC3)cc1,.,-,.,.,.,.
O=C(Nc1ccc(F)cc1)OC[C@@H]1CSCCS(=O)(=O)N1,?,-,.,.,.,.
Cc1ccc(C(=O)c2sc(Nc3ccc(F)cc3)nc2N)c(C)c1,-,?,.,?,-,.
O=C(c1cnc(N2CCN(c3ncccn3)CC2)c2ccccc12)N1CCN(c2ncccn2)CC1,-,?,?,-,-,11.2µM
COc1ccc(-c2cc(C(F)(F)F)nc(SCC(=O)NCCc3ccc(OC)c(OC)c3)n2)cc1,-,-,-,-,-,.
COc1ccc(Cl)cc1C(=O)OCC(=O)NC1CCCC(C)C1C (stereo not given),-,-,-,-,-,-
C=CCSc1nc2ccccc2n1C(=O)/C=C/c1cc(OC)c(OC)c(OC)c1,9.2µM,-111,13µM,.,.,6.3µM
COc1ccc(C(=O)/C=C/c2ccccc2)c(O)c1,.,-106,.,-,-,?
COc1cccc(C(=O)NC2CCCc3c2cnn3-c2cc(C)cc(C)c2)c1 (stereo not given),?,?,?,-,-,?
COc1ccc(Br)c(C(=O)Nc2cc3c(cc2N2CCCC2)n(C)c(=O)c(=O)n3C)c1,-,-,.,-,-,.
CCNC(=O)/C(C#N)=C/c1c(N2CCOCC2)nc2ccccn2c1=O,-,-,?,-,-,-
CCOC(=O)c1[nH]c(C)c(C(=O)c2cc(F)ccc2F)c1C,-,-86,?,.,.,?
CCN(CC(=O)NCc1ccc(Cl)cc1)C(=O)CCOc1ccccc1C,-,-,-,?,-,?
N#Cc1cccc(C(=O)C(=O)N2CCC(c3ccccc3)CC2)c1,.,-,.,?,-,.
CCOc1ccc(-c2cc(N)n(S(=O)(=O)c3ccc(OC)c(OC)c3)n2)cc1,.,-60.2,-,-,-,22.4µM
CCOc1ccc(-c2oc3ccccc3c(=O)c2O)cc1OCC,?,-65,-,-,-,.
CCOc1c(S(=O)(=O)NC2CC(C)(C)NC(C)(C)C2)ccc(Cl)c1Cl,-,-,10µM,-,-,?
O=C(N/N=C/c1cccs1)c1cccc(NC(=O)c2ccc(Cl)cc2)c1,?,-97,-,.,.,-
COc1cccc(C(=O)C[n+]2cccc3cc(OC)ccc32)c1,.,-,.,.,.,-
CCNC(=O)c1c(NC(=O)c2cc(=O)c3ccc(C)c(C)c3o2)sc2c1CCCC2,?,-,-,-,-,.
COc1ccc(OC)c(CN2CCN(C(=O)c3cccc(S(=O)(=O)Nc4ccc(C)cc4)c3)CC2)c1,-,-,?,-,?,10µM
Cc1nc2cc(C(=O)OCC(=O)N(CC(C)C)C3CCS(=O)(=O)C3)ccc2n1-c1ccccc1 (stereo not given),-,-96,?,.,.,?
O=S(=O)(c1ccc(NC(=S)N/N=C/c2c3ccccc3cc3ccccc23)cc1)N1CCOCC1,.,-95,.,-,?,2.8µM
Cc1ccc([C@H]2C[C@]34CNS(=O)(=O)[C@H]3C[C@H]2O4)cc1,.,-,.,.,.,.
